We go through six compounds from PubChem BioAssay (EPA / NIEHS).

Assay [1] addresses Nuclear receptor subfamily 1 group I member 3 (Homo sapiens) (UniProt Q14994). Put plainly: ATG_CAR_TRANS: Attagene TRANS-FACTORIAL HepG2 Assay for human Constitutive Androstane Receptor (CAR) (AID 2282969).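 Further: activators raise reporter mRNA above DMSO so AC50 marks induction.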 Particulars: HepG2 Attagene TRANS-FACTORIAL CAR reporter. In a few lines:
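Readout is reporter mRNA induction, quantified by fluorescent primer extension and capillary electrophoresis after RT-PCR. Cells were HepG2 transiently carrying chimeric NR-Gal4 constructs with GAL4-UAS reporters, treated for 24 h; activity scored upward from DMSO.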

Assay [2] deals with Estrogen receptor (Homo sapiens) (UniProt P03372). As to the kind of experiment: ATG_ERa_TRANS: Attagene TRANS-FACTORIAL HepG2 Assay for human Estrogen Receptor alpha (ERa) (AID 2282970). Particulars: HepG2 Attagene TRANS ERa GAL4 reporter, mRNA. In a few lines: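 HepG2 cells transiently transfected with multiplexed GAL4-UAS reporter units; ERa activity read via exogenous chimeric NR-Gal4 protein. After 24 hour compound exposure, reporter mRNA measured by RT-PCR with 6-FAM labelling and capillary electrophoresis; gain-of-signal fitted relative to DMSO.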

For assay [3], the target named is X-box-binding protein 1 (Homo sapiens) (UniProt P17861). As to the kind of experiment: ATG_Xbp1_CIS: Attagene CIS-FACTORIAL HepG2 Assay for human X-box Binding Protein 1 (XBP1) (AID 2282972; active means hit-call score of the fitted dose curve at least 0.9, where 1 is the maximum; inactive means score below 0.9). Particulars: HepG2 XBP1 cis-element reporter, Attagene multiplex; actives raise or lower the signal. Summed up:
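HepG2 cells transiently transfected with multiple cis-element reporter units report endogenous TF activity; 24 h exposure, then reporter mRNA measured by RT-PCR, 6-FAM labelling, HpaI digestion and capillary electrophoresis. Bidirectional fitting versus DMSO.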

Assay [4] is described as follows: ATG_GAL4_TRANS: Attagene TRANS-FACTORIAL HepG2 Assay for GAL4 (Internal Marker) (AID 2282976). Particulars: HepG2 Attagene TRANS GAL4 internal marker reporter. Summed up: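 HepG2 cells transiently transfected with multiplexed GAL4-UAS reporter constructs were dosed for 24 h. Reporter mRNA was measured by RT-PCR, 6-FAM primer extension, HpaI digestion and capillary electrophoresis, and gain of signal was fitted relative to DMSO.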

In assay [5] the target is Glucocorticoid receptor (Homo sapiens) (UniProt P04150). Put plainly: ATG_GR_TRANS: Attagene TRANS-FACTORIAL HepG2 Assay for human Glucocorticoid Receptor (GR) (AID 2282978).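 Further: activators score as hits since higher reporter transcript over DMSO is fitted.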 The settings on record: HepG2 Attagene TRANS GR reporter, mRNA transcription. Summed up: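 Fluorescent capillary-electrophoresis quantitation of reporter mRNA is the readout, taken 24 h after dosing human HepG2 cells carrying transiently transfected GAL4-UAS reporter units activated by chimeric NR-GAL4 fusions; activity scored as induction over DMSO.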

The target in assay [6] is Bile acid receptor (Homo sapiens) (UniProt Q96RI1). As to the kind of experiment: ATG_FXR_TRANS: Attagene TRANS-FACTORIAL HepG2 Assay for Farnesoid X Receptor (FXR) (AID 2282979).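 Further: hits raise reporter mRNA above DMSO so AC50 marks FXR activation.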 Particulars: HepG2 Attagene TRANS FXR-GAL4 reporter transcription. In a few lines:
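HepG2 cells transiently transfected with reporter constructs in which a chimeric FXR-GAL4 protein drives a GAL4-UAS reporter; 24 h compound exposure. Reporter mRNA measured by RT-PCR, FAM labelling, HpaI digestion and capillary electrophoresis; gain-of-signal versus DMSO.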

Assay [7] in a line: ATG_M_06_TRANS: Attagene TRANS-FACTORIAL HepG2 Assay for M06 Transcription Factor (Internal Marker) (AID 2282983). Particulars: HepG2 Attagene TRANS M06 internal marker reporter. In a few lines:
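HepG2 cells transiently transfected with multiplexed GAL4-UAS reporter transcription units; after 24 h compound exposure, reporter mRNA measured by RT-PCR, FAM-labelled primer extension, HpaI digestion and capillary electrophoresis. Gain-of-signal fitted versus DMSO baseline; background control readout.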

The target of assay [8] is Nuclear receptor subfamily 4 group A member 2 (Homo sapiens) (UniProt P43354). As to the kind of experiment: ATG_NURR1_TRANS: Attagene TRANS-FACTORIAL HepG2 Assay for human Nuclear Receptor Related Protein 1 (NURR1) (AID 2282985). The settings on record: HepG2 Attagene TRANS reporter, mRNA readout. Summed up:
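Transient transfection of HepG2, human liver cells, with multiple GAL4-UAS reporter transcription units. Cells dosed 24 h, RNA isolated, reverse-transcribed, PCR-amplified, FAM-labelled, HpaI-digested, sized by capillary electrophoresis. DMSO served as negative control.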

In assay [9] the target is Transcriptional activator Myb (Homo sapiens) (UniProt P10242). Put plainly: ATG_Myb_CIS: Attagene CIS-FACTORIAL HepG2 Assay for human Myeloblastosis (Myb) Proto-Oncogene Transcription Factor (AID 2282986; active means hit-call score of the fitted dose curve at least 0.9, where 1 is the maximum; inactive means score below 0.9). The settings on record: HepG2 Attagene CIS-FACTORIAL Myb reporter transcription; actives raise or lower the signal. Summed up:
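Reporter transcript levels, quantified by fluorescent RT-PCR and capillary electrophoresis, serve as the read-out. Transfected HepG2 cells carrying cis-promoter reporter units are dosed for 24 hours, and curves are fitted bidirectionally against DMSO controls.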

Assay [10] has as its target Nuclear respiratory factor 1 (Homo sapiens) (UniProt Q16656). As to the kind of experiment: ATG_NRF1_CIS: Attagene CIS-FACTORIAL HepG2 Assay for human Nuclear Respiratory Factor 1 (NRF1) Orphan Gene (AID 2282987; active means hit-call score of the fitted dose curve at least 0.9, where 1 is the maximum; inactive means score below 0.9). Particulars: HepG2 NRF1 cis-element reporter, Attagene multiplex; actives raise or lower the signal. In a few lines: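 Multiplexed cis-reporter assay, HepG2 cells, 24 h treatment. Total RNA → oligo(dT) RT → PCR with reporter-specific primers → 6-FAM primer extension → HpaI cut → CE. Bidirectional fit vs DMSO.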

Assay [11] can be described thus: ATG_NFI_CIS: Attagene CIS-FACTORIAL HepG2 Assay for human Nuclear Factor I (NFI) (AID 2282989; active means hit-call score of the fitted dose curve at least 0.9, where 1 is the maximum; inactive means score below 0.9). The settings on record: HepG2 cis-regulatory reporter, NFI response element transcription; actives raise or lower the signal. Summed up: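 Reporter transcripts were measured by RT-PCR with fluorescent primer extension and capillary electrophoresis 24 h post-treatment. HepG2 cells carried transiently transfected cis-regulated reporter constructs reporting endogenous factor activity; gain or loss fitted against DMSO baseline.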

The target in assay [12] is Myc proto-oncogene protein (Homo sapiens) (UniProt P01106). Put plainly: ATG_Myc_CIS: Attagene CIS-FACTORIAL HepG2 Assay for human Myelocytomatosis (Myc) Proto-Oncogene Transcription Factor (AID 2282990; active means hit-call score of the fitted dose curve at least 0.9, where 1 is the maximum; inactive means score below 0.9). Particulars: HepG2, Attagene cis-reporter transcription factor activity; actives raise or lower the signal. Summed up: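 HepG2, transient MRTU transfection (cis promoters, endogenous TFs); 24 h dosing; TriZol RNA → oligo(dT) RT → PCR → 6-FAM primer extension → HpaI cut → CE. Bidirectional fit vs DMSO.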

For assay [13], the target named is Steroid hormone receptor ERR1 (Homo sapiens) (UniProt P11474). Put plainly: ATG_ERRa_TRANS: Attagene TRANS-FACTORIAL HepG2 Assay for human Estrogen-Related Receptor alpha (ERRa) (AID 2282971). Particulars: HepG2 Attagene TRANS reporter, ERRa transactivation. In a few lines:
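HepG2 cells transiently transfected with multiplexed GAL4-UAS reporter units reading chimeric ERRa-Gal4 activity; 24 h compound exposure. Reporter mRNA measured by RT-PCR, 6-FAM labelling, HpaI digest and capillary electrophoresis; gain of signal fitted versus DMSO baseline.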

The nature of assay [14]: ATG_M_19_TRANS: Attagene TRANS-FACTORIAL HepG2 Assay for M19 Transcription Factor (Internal Marker) (AID 2282974). Particulars: HepG2 Attagene TRANS-FACTORIAL M19 internal marker reporter. In a few lines:
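Fluorescence of 6-FAM-labelled reporter cDNA fragments, separated by capillary electrophoresis, served as the readout. These derived from HepG2 cells carrying transfected GAL4-UAS reporter units after 24 h dosing, with DMSO as negative control.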

In assay [15] the target is Oxysterols receptor LXR-alpha (Homo sapiens) (UniProt Q13133). Put plainly: ATG_LXRa_TRANS: Attagene TRANS-FACTORIAL HepG2 Assay for human Liver X Receptor alpha (LXRa) (AID 2282980). The settings on record: HepG2 Attagene TRANS reporter, LXRa transactivation. In a few lines: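 HepG2 cells were transiently transfected with multiplexed reporter units driven by chimeric LXRa–GAL4 fusion proteins, then dosed for 24 h. Reporter mRNA was quantified by RT-PCR, fluorescent labelling and capillary electrophoresis; gain of signal fitted against DMSO baseline.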

The target in assay [16] is Oxysterols receptor LXR-beta (Homo sapiens) (UniProt P55055). Put plainly: ATG_LXRb_TRANS: Attagene TRANS-FACTORIAL HepG2 Assay for human Liver X Receptor beta (LXRb) (AID 2282981). The settings on record: HepG2 Attagene TRANS GAL4-LXRb reporter, mRNA. In a few lines: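 Transient transfection HepG2 (multiplexed RTUs, GAL4-UAS); NR-Gal4 chimera; 24 h exposure; RNA → RT-PCR → 6-FAM primer extension → HpaI → CE; increase vs DMSO.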

The nature of assay [17]: ATG_M_32_TRANS: Attagene TRANS-FACTORIAL HepG2 Assay for M32 Transcription Factor (Internal Marker) (AID 2282984). The settings on record: HepG2 Attagene TRANS M32 internal marker reporter. In a few lines:
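Measures reporter mRNA induction in human HepG2 liver cells after 24 h chemical treatment. Transcripts from transiently transfected GAL4-UAS reporter units are amplified, fluorescently labelled and sized by capillary electrophoresis; gain of signal relative to DMSO.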

The target of assay [18] is Androgen receptor (Homo sapiens) (UniProt P10275). As to the kind of experiment: ATG_AR_TRANS: Attagene TRANS-FACTORIAL HepG2 Assay for human Androgen Receptor (AR) (AID 2282973). The settings on record: HepG2 Attagene TRANS-FACTORIAL AR reporter transcription. In a few lines:
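HepG2 cells transiently transfected with multiplexed GAL4-UAS reporter units and chimeric NR-Gal4 fusion; 24 h compound exposure. Reporter mRNA measured by RT-PCR, 6-FAM labelling, HpaI digestion and capillary electrophoresis; gain-of-signal fitted relative to DMSO baseline.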

For assay [19], the target named is Estrogen-related receptor gamma (Homo sapiens) (UniProt P62508). Put plainly: ATG_ERRg_TRANS: Attagene TRANS-FACTORIAL HepG2 Assay for human Estrogen-Related Receptor gamma (ERRg) (AID 2282977).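 Further: hits increase reporter signal over DMSO so potencies reflect activators.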 The settings on record: HepG2 Attagene TRANS reporter, ERRg transactivation. Summed up: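 HepG2 cells transiently transfected with multiplexed GAL4-UAS reporter units driven by chimeric NR-Gal4 proteins; 24 h exposure. Reporter mRNA quantified by RT-PCR, fluorescent labelling, HpaI digestion and capillary electrophoresis; gain of signal vs DMSO.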

Inconclusive results are not listed. Calls of active or inactive are those of the source. How the source made its calls, unless noted: active means hit-call score of the fitted dose curve at least 0.9, where 1 is the maximum; inconclusive means response in the unintended direction; inactive means score below 0.9.

Sequence of Estrogen receptor (Homo sapiens) (P03372 whole entry, looked up, the tested form may be a part): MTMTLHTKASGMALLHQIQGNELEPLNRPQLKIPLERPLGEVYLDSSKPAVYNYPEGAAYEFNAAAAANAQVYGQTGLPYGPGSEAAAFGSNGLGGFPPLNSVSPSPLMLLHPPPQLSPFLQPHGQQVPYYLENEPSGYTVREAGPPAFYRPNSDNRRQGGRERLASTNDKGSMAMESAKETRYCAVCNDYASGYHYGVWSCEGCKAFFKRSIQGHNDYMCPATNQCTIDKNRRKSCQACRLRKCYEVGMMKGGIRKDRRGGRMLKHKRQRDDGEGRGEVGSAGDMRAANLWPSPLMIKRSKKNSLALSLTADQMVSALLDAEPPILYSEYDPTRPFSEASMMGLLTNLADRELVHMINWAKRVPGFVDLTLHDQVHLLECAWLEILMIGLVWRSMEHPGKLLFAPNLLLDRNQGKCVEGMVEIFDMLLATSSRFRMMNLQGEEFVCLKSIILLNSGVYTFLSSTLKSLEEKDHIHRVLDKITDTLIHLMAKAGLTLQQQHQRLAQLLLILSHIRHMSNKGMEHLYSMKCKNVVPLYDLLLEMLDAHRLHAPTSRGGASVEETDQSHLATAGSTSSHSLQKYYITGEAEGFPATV
Sequence of Transcriptional activator Myb (Homo sapiens) (P10242 whole entry, looked up): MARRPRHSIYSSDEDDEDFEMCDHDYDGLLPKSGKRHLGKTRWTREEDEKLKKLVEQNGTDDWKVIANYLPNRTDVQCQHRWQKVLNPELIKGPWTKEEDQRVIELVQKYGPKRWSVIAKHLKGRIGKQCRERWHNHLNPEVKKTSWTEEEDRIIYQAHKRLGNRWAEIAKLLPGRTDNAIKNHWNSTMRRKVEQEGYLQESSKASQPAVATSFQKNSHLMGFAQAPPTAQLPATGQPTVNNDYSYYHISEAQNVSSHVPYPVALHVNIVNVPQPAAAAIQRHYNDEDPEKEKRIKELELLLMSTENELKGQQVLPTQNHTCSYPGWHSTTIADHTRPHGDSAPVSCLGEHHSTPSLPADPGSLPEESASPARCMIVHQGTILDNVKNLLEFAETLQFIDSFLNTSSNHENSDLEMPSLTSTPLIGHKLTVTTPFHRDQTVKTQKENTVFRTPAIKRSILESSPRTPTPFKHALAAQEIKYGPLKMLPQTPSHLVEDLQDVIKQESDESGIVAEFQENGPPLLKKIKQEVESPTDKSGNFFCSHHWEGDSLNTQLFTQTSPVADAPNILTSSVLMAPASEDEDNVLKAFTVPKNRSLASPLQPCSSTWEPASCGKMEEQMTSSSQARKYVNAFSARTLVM
Sequence of Nuclear respiratory factor 1 (Homo sapiens) (Q16656 whole entry, looked up): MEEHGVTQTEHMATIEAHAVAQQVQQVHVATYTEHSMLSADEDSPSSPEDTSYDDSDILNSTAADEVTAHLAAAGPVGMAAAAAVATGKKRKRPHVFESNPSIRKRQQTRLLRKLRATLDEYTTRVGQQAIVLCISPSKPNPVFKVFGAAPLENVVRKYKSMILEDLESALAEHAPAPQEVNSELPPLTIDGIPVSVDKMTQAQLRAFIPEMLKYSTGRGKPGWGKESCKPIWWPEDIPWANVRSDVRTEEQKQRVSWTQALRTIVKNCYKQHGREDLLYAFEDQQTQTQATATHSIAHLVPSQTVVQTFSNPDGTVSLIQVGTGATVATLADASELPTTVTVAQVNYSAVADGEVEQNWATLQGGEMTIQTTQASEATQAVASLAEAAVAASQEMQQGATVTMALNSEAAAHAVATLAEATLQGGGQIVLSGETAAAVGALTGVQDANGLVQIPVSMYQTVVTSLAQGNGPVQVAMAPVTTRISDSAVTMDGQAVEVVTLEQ
Sequence of Bile acid receptor (Homo sapiens) (Q96RI1 whole entry, looked up, the tested form may be a part): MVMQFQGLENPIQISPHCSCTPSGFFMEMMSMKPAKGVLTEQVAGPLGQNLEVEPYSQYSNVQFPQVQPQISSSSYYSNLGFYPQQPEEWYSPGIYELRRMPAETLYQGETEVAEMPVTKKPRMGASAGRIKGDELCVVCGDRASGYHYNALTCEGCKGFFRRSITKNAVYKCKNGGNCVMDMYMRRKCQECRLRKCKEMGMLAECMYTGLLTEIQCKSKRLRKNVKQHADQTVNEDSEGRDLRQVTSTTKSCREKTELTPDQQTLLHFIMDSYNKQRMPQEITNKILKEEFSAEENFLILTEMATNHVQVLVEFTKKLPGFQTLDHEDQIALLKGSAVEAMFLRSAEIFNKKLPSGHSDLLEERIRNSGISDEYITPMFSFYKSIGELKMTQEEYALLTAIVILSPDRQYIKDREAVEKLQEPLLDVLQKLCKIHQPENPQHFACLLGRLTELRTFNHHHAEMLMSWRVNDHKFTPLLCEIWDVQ
Sequence of Myc proto-oncogene protein (Homo sapiens) (P01106 whole entry, looked up): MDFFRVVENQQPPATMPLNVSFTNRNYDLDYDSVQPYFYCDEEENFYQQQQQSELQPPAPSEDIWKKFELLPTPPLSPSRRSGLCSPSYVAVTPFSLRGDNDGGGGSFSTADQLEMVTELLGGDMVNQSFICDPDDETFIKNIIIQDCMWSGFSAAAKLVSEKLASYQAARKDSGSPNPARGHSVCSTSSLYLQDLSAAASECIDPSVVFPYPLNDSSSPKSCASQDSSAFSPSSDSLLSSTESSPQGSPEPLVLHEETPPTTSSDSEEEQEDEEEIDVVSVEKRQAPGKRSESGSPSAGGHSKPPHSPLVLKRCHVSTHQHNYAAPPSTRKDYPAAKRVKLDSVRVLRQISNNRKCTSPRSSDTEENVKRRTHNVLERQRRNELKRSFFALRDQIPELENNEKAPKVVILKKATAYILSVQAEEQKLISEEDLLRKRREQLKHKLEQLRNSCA
Sequence of Glucocorticoid receptor (Homo sapiens) (P04150 whole entry, looked up, the tested form may be a part): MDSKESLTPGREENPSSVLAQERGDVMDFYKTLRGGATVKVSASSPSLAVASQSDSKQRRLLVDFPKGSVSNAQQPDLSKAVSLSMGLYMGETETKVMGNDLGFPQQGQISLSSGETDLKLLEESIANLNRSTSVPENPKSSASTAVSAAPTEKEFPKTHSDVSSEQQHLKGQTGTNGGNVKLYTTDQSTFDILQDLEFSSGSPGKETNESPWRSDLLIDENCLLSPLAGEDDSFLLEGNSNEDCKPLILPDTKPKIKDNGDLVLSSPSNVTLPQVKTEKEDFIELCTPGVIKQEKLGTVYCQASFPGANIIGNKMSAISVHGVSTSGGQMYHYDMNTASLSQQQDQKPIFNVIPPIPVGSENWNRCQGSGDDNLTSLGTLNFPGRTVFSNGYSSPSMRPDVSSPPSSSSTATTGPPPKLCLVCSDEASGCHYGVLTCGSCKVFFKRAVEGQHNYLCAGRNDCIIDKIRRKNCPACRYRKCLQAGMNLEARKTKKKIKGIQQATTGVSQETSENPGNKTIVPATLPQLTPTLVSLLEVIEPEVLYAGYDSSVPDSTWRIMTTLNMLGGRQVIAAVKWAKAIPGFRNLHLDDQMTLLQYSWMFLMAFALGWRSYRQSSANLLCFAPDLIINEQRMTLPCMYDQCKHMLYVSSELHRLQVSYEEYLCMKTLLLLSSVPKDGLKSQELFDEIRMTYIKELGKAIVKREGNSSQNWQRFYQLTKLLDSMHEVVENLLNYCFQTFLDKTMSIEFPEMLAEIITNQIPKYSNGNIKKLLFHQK
Sequence of X-box-binding protein 1 (Homo sapiens) (P17861 whole entry, looked up): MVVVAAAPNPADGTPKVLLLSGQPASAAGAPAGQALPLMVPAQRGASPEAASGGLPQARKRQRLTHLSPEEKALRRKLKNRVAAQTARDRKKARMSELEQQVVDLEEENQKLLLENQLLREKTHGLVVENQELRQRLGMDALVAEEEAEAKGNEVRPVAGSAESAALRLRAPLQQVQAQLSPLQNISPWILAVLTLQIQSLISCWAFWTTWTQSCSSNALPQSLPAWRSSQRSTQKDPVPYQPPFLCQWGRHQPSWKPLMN
Sequence of Nuclear receptor subfamily 1 group I member 3 (Homo sapiens) (Q14994 whole entry, looked up, the tested form may be a part): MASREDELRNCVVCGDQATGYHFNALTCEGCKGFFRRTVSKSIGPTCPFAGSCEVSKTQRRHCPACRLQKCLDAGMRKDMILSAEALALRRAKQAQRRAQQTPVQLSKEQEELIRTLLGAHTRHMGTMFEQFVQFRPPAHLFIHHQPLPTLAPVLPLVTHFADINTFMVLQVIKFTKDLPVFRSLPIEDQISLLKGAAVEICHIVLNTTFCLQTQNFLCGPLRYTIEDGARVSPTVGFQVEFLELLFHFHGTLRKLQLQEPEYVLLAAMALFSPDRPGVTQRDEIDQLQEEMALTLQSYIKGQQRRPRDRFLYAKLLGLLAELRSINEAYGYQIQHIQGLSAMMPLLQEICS
Sequence of Nuclear receptor subfamily 4 group A member 2 (Homo sapiens) (P43354 whole entry, looked up, the tested form may be a part): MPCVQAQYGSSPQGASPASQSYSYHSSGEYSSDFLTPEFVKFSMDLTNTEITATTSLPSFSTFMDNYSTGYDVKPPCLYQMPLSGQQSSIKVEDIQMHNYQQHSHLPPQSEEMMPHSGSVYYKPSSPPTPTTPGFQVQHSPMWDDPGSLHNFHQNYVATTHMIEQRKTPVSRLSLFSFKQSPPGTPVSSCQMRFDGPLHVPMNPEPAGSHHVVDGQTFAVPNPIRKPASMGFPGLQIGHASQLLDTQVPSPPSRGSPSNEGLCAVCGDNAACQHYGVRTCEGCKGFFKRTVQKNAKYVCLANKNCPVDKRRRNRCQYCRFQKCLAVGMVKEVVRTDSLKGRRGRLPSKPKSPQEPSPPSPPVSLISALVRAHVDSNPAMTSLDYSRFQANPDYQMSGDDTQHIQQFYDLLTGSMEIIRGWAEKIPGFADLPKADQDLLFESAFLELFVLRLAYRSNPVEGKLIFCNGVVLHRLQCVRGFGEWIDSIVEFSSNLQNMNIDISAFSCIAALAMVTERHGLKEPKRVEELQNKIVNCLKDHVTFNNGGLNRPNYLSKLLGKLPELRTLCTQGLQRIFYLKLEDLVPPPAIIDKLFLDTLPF

As for `C#CCOC(=O)/C=C(C)/C=C/CC(C)CCCC(C)C` (centres undefined), the call in assay [1], in assay [2], in assay [3], in [4], in [5] and in assay [6] was inactive. Besides, the call in assay [7], in assay [9], in assay [10], in [11] and in assay [12] was inactive. Moreover, the AC50 in assay [8] was 16.6 µM (active).

For `Brc1c(Br)c(Br)c(Oc2c(Br)c(Br)c(Br)c(Br)c2Br)c(Br)c1Br`, the call in assay [1], in [13], in assay [3], in assay [14], in assay [4] and in [5] was inactive. For the same compound, the compound was classed as inactive in assay [15], in assay [16], in [17], in assay [8], in [9] and in assay [11]. Further, the compound was classed as inactive in assay [12].

As for `Cc1ccc2nc3sc(=O)sc3nc2c1`, the outcome in assay [1], in assay [2], in [6], in [15], in assay [7] and in assay [17] was inactive. Further, the compound was called inactive in assay [8] and in [11]. Besides, the concentration at half-maximal activity (AC50) is 6.96 µM (active) in [3], 25 µM (active) in assay [9], 12.2 µM (active) in assay [10] and 6.38 µM (active) in [12].

With `O=C(N[C@H]1CN2CCC1CC2)c1ccc2c(c1)OCCO2`, the compound was classed as inactive in assay [1], in assay [3], in assay [18], in assay [4], in [19] and in assay [7]. Also, the call in assay [17], in assay [9], in assay [10], in assay [11] and in assay [12] was inactive.

For `O=S(=O)(c1ccc(Cl)cc1)c1cc(Cl)c(Cl)cc1Cl`, the result in [1], in assay [2], in [3], in [4], in assay [5] and in [6] was inactive. The compound was called inactive in [7], in [8], in [9], in assay [11] and in assay [12].

On to `O=C(O)C1(c2ccc3c(c2)OC[C@H](Cc2ccc(-c4ccccc4)cc2)[C@H]3O)CCCC1`, for which the compound was called inactive in [1], in assay [13], in assay [3], in assay [4], in assay [6] and in assay [17]. The result in assay [8], in assay [9], in assay [11] and in assay [12] was inactive.

As a reminder, the AC50 is the concentration giving half of the maximal activity seen.
